The supplement of paper PMC12636033
± gives the standard deviation of the averaged measurements. The full ranking holds about 33,000 sequences; the median of “E-score (rank enrichment, -0.5 to 0.5)” is about -0.0043, and the highest 2% start at about 0.24. For the sample, the highest values were picked, then their nearest neighbours and some sequences at random.

The sequences below were run on 2Sp-muMax20 (muMax20 with two 2,6-bis(methyl)pyridine Cys staples) (assay: PBM 8-mer E-score (E-score (rank enrichment, -0.5 to 0.5)); higher = stronger preferential binding).
Description: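 Protein binding microarray (universal PBM chip covering all 10-mers in fixed probe flanks) with chemically synthesized human Max(13-93) bHLH-LZ analogs (not full-length Max) bearing noncanonical residues (hArg, Tha, Aib, Nle at 65) and aromatic Cys staples. Read-out per 8-mer (and its reverse complement): E-score (rank-based enrichment, -0.5 to 0.5) and Z-score of median probe intensity.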

Row | Sequence | PBM 8-mer E-score
1 | CCCCCACG | 0.0635 ± 0.0042
2 | CCATGTGA | 0.268 ± 0.087
3 | ACTGTATA | 0.213 ± 0.085
4 | AACATAAG | 0.0487 ± 0.042
5 | GCCCACAC | 0.076 ± 0.018
6 | ACTTAATA | 0.156 ± 0.042
7 | GTAAACTA | 0.175 ± 0.032
8 | AACGGTCC | -0.298 ± 0.1
9 | GCTTATTA | 0.172 ± 0.037
10 | ATATATGG | 0.285 ± 0.018
11 | GTACAGTA | 0.137 ± 0.034
12 | ACCTTGAT | 0.0217 ± 0.046
13 | ATACTGAC | 0.0362 ± 0.0098
14 | GGTAGCAA | 0.163 ± 0.004
15 | CATTCCTA | 0.0858 ± 0.042
16 | ACGTGCCT | 0.257 ± 0.045
17 | AGAGTCAA | -0.0327 ± 0.08
18 | TAAATTGA | 0.123 ± 0.068
19 | CTGCATTC | -0.000675 ± 0.052
20 | AGATACCG | -0.166 ± 0.039
21 | TGCGCACA | 0.124 ± 0.025
22 | CCCATAAG | 0.182 ± 0.018
23 | CCGGCCGG | -0.229 ± 0.081
24 | GCCTTCTA | 0.0133 ± 0.025
25 | TTATATAA | 0.282 ± 0.044

Row | Sequence | PBM 8-mer E-score
26 | CCTTGCCA | -0.0434 ± 0.087
27 | AATGTAAT | 0.189 ± 0.0034
28 | AATATATT | 0.2823 ± 0.0018
29 | CCTTCTCC | -0.1487 ± 0.00034
30 | AACCCAAA | 0.0422 ± 0.03
31 | GCTAGCTA | -0.00454 ± 0.02
32 | ATTGAAGG | -0.0238 ± 0.14
33 | TAGTTATA | 0.255 ± 0.0097
34 | CATGAACA | -0.0306 ± 0.058
35 | ATGTATAA | 0.277 ± 0.046
36 | CAGTCATG | 0.0672 ± 0.14
37 | CTAGGGGC | 0.0163 ± 0.073
38 | CTACCCAA | 0.0921 ± 0.061
39 | AGCGGATC | -0.0391 ± 0.022
40 | CCCAAACC | 0.0283 ± 0.012
41 | CGAGCGTC | -0.00097 ± 0.042
42 | ACGGGTGA | -0.227 ± 0.052
43 | CTCTAGTA | 0.125 ± 0.045
44 | CATTCAAG | -0.108 ± 0.079
45 | ATACCAGA | 0.118 ± 0.019
46 | CCAAACTA | 0.241 ± 0.0054
47 | AGGGTGGG | 0.245 ± 0.073
48 | CGCTCCTA | -0.177 ± 0.024
49 | ACGCACGC | 0.157 ± 0.12
50 | CATTCTAA | 0.00098 ± 0.075

Row | Sequence | PBM 8-mer E-score
51 | CGTCTTTA | 0.0497 ± 0.034
52 | GACGAGCA | 0.0874 ± 0.014
53 | ATGGATGA | 0.053 ± 0.022
54 | ATGCGCCG | -0.102 ± 0.045
55 | CTCATGTA | 0.0793 ± 0.033
56 | ACAGACGG | -0.07 ± 0.089
57 | GATGTATA | 0.107 ± 0.023
58 | TTAAATAA | 0.171 ± 0.051
59 | AGTCTCTA | 0.0513 ± 0.038
60 | ACCAGTAC | -0.126 ± 0.045
61 | CAATAAAC | 0.137 ± 0.053
62 | GTGGTCGA | 0.0711 ± 0.071
63 | ACAAGCTC | -0.194 ± 0.011
64 | GCAATCCC | 0.107 ± 0.035
65 | GATAATTA | 0.196 ± 0.061
66 | AAATATAA | 0.255 ± 0.03
67 | CTGTATAA | 0.19 ± 0.035
68 | CATTTATA | 0.141 ± 0.023
69 | CTTGCGCC | -0.148 ± 0.036
70 | GACAGGTC | -0.12 ± 0.088
71 | AATTTGGA | 0.0583 ± 0.086
72 | ATTCCAGA | 0.0163 ± 0.071
73 | ACCCCTAG | 0.0238 ± 0.027
74 | CGTGGAAA | 0.257 ± 0.038
75 | ATACATAA | 0.0924 ± 0.008

Row | Sequence | PBM 8-mer E-score
76 | AATGAATC | -0.0131 ± 0.0047
77 | AAGCATCC | -0.0641 ± 0.07
78 | AGTGGTAA | 0.0408 ± 0.025
79 | ATGCGATC | 0.00891 ± 0.016
80 | ATAATTCG | 0.221 ± 0.06
81 | ACGCCCCA | 0.284 ± 0.013
82 | CAAATGGC | -0.0435 ± 0.002
83 | AGGAGGGC | -0.104 ± 0.14
84 | GGCCCATA | -0.0969 ± 0.099
85 | CTCTTAGA | -0.116 ± 0.051
86 | CAACTTGC | -0.157 ± 0.011
87 | AATCACAC | 0.236 ± 0.041
88 | CAAATGGG | 0.236 ± 0.052
89 | ATGGTCAG | 0.122 ± 0.043
90 | ATCACGTG | 0.397 ± 0.047
91 | ATTGTACC | 0.0323 ± 0.019
92 | TGATTGCA | 0.286 ± 0.081
93 | AGATTGTC | -0.0414 ± 0.0031
94 | CATATACG | 0.0657 ± 0.013
95 | ACGTGCTC | 0.259 ± 0.027
96 | GCGCACTA | 0.0235 ± 0.033
97 | CGGTTACG | -0.19 ± 0.072
98 | ACGCATGA | 0.136 ± 0.0059
99 | CACATCCA | 0.103 ± 0.042
100 | GACTACTA | 0.12 ± 0.12

Row | Sequence | PBM 8-mer E-score
101 | ACATGTGG | 0.364 ± 0.031
102 | AGTGCATG | 0.0577 ± 0.061
103 | GTGGGGAA | 0.277 ± 0.027
104 | ACCGCCCT | -0.0858 ± 0.06
105 | ATTGGGGG | -0.0095 ± 0.0052
106 | CGAAACGA | -0.0544 ± 0.031
107 | AATGTAAA | 0.311 ± 0.014
108 | ATTTAATG | 0.122 ± 0.031
109 | CACATGTC | 0.0937 ± 0.018
110 | GAATGACA | -0.0425 ± 0.0067
111 | ATAACACC | 0.0871 ± 0.057
112 | ATGTGGCG | 0.0809 ± 0.017
113 | CGAGAAAA | -0.0823 ± 0.086
114 | CGGTTCGA | -0.0332 ± 0.043
115 | CGGTGAAC | 0.0144 ± 0.098
116 | AGGAGGGA | 0.000855 ± 0.036
117 | CTGGGTCA | -0.0254 ± 0.017
118 | ATTCTACG | 0.228 ± 0.01
119 | TATTAATA | 0.274 ± 0.1
120 | GGATAAAA | 0.0526 ± 0.098
121 | CACATCTC | -0.00875 ± 0.02
122 | TCCCCACA | 0.235 ± 0.0063
123 | CATGCAAC | 0.281 ± 0.056
124 | ATTTTTAG | -0.0464 ± 0.14
125 | GTTAATCA | 0.198 ± 0.048

Row | Sequence | PBM 8-mer E-score
126 | CCGCGCGA | -0.0339 ± 0.029
127 | CACAATAA | 0.0537 ± 0.028
128 | ATAATCAA | 0.0608 ± 0.095
129 | CAACTAGC | 0.0239 ± 0.018
130 | ACAAGAGA | -0.031 ± 0.039
131 | CAAGGACC | -0.223 ± 0.048
132 | ATATCTTA | 0.19 ± 0.0044
133 | AGGTAGAG | -0.122 ± 0.024
134 | CATATATA | 0.277 ± 0.012
135 | CTATGTGC | 0.13 ± 0.017
136 | GGCGCGTA | 0.126 ± 0.013
137 | CATCTTGA | 0.00562 ± 0.03
138 | ATCGGGAA | -0.0836 ± 0.067
139 | AAATAGGT | 0.241 ± 0.0095
140 | CCGAAGCA | 0.0942 ± 0.036
141 | ACGTGTCA | 0.139 ± 0.031
142 | ATGCTTTG | 0.239 ± 0.036
143 | CCTGGATA | -0.0904 ± 0.0036
144 | CACTCAGG | 0.00926 ± 0.0019
145 | CTCTTCAC | 0.129 ± 0.00049
146 | CTTTTTCA | 0.0855 ± 0.061
147 | AGTGCACA | -0.000545 ± 0.11
148 | CAAATTTG | 0.117 ± 0.032
149 | AAGGATAT | 0.0821 ± 0.052
150 | CACGCTCA | 0.0559 ± 0.045

Row | Sequence | PBM 8-mer E-score
151 | CTATGTAA | 0.00312 ± 0.013
152 | CCCAACTA | 0.161 ± 0.022
153 | ACATATAA | 0.333 ± 0.0052
154 | GATCTTGA | 0.263 ± 0.086
155 | AACGTGGC | 0.163 ± 0.041
156 | CCATCGGG | -0.247 ± 0.14
157 | ACATTATA | 0.282 ± 0.0059
158 | ACGTGTAT | 0.336 ± 0.015
159 | TAATACGA | -0.0384 ± 0.02
160 | ACCAAGGG | -0.132 ± 0.035
161 | GCGCGTGA | 0.2082 ± 0.00059
162 | CCGGCAGA | -0.154 ± 0.1
163 | AAGCTGAC | -0.0135 ± 0.013
164 | CATAATTA | 0.253 ± 0.034
165 | AGAAGTGC | -0.15 ± 0.01
166 | CGCCCCAA | 0.3051 ± 0.0025
167 | CCTCAAGA | 0.175 ± 0.069
168 | ACCCCACC | 0.236 ± 0.05
169 | TATCCATA | 0.15 ± 0.012
170 | GTTTCAAA | 0.073 ± 0.063
171 | CTCATTAA | 0.273 ± 0.031
172 | GCTTTTAA | -0.0089 ± 0.0068
